ID4 SMM: binders of human ID4 protein | small molecule microarray, Flag-ID4 binding, fluorescence F/B | calls only | AID 624137 | hit rate 1.2% among 31,000; call rule not given here;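 note: a binder raises fluorescence above local background on the spot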
Target sequence (P47928 whole entry, looked up): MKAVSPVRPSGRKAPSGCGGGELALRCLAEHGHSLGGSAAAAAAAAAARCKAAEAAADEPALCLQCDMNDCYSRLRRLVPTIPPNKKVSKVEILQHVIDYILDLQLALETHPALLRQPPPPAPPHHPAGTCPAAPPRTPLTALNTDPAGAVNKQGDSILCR
STK33 inh: blocks human STK33 kinase activity; Q9BYT3; hit rate 0.44% among 27,000; ADP-Glo luminescence, MBP substrate; inhibition, % at 12.5 µM; AID 2322; in the data active = inhibition above about 20%; inconclusive = no clear call, values can overlap the other calls
Target sequence (Q9BYT3 whole entry, looked up): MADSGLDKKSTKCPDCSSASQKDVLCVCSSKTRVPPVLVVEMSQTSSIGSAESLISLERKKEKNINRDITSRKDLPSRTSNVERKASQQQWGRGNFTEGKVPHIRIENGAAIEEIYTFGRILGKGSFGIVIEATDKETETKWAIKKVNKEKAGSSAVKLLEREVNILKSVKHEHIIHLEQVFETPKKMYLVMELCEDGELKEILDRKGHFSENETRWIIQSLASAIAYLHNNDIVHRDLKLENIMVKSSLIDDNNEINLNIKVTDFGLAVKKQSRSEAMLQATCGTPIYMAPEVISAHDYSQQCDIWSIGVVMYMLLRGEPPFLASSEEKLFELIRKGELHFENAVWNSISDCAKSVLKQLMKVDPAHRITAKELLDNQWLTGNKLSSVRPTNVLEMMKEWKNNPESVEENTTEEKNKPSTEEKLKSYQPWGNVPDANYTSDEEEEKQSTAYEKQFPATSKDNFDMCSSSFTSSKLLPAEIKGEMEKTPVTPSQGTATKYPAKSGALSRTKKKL
mut p53 react: mutant p53 pathway reactivation | SW480 PUMA-promoter luciferase | activation, % at 9.98 µM | hit rate 1.5% among 28,000; in the data active = activation above about 52%; inconclusive = no clear call, values can overlap the other calls
Of the large screens only hits and unclear results are named; the others gave an inactive call. The list is not random: actives were taken first. Their share in the collection is about 2%.

COc1cc2c(cc1NC(=O)COc1ccc([N+](=O)[O-])cc1)oc1ccccc12	none
O=C(/C=C/c1ccccc1)CC(=O)/C=C/c1ccccc1	none (no result: ID4 SMM)
COc1cc(NC(=O)COc2ccccc2[N+](=O)[O-])ccc1NC(=O)c1cccs1	none
CNC[C@H]1Oc2ccc(NS(=O)(=O)c3cccs3)cc2CC(=O)N([C@H](C)CO)C[C@@H]1C	ID4 SMM active (no result: STK33 inh)
O=C1O[C@@H](c2ccccc2)[C@@H](c2ccccc2)N2[C@@H](c3ccc(OCCO)cc3)[C@]3(C(=O)Nc4ccc(C#CC5=CCCCC5)cc43)[C@@H](C(=O)N3CCN(c4ncccn4)CC3)[C@H]12	none (no result: mut p53 react)
COc1ccc(-c2nc3ccccc3o2)cc1NC(=O)COc1ccc(C(C)C)cc1	none
O=[N+]([O-])c1cc(C(F)(F)F)ccc1NCCNS(=O)(=O)c1ccc2ccccc2c1	none
COc1ccc(C(=O)CSc2n[nH]c(-c3ccc(C)cc3)n2)cc1	ID4 SMM active
COc1ccc(NC(=O)NCCc2ccccc2OC)c(OC)c1	none
Cc1nonc1OCCNc1cc(N2CCCC2)ccc1[N+](=O)[O-]	mut p53 react 89.4
N#Cc1c(NC(=O)Cn2cnc3scc(-c4ccccc4)c3c2=O)sc2c1CCC2	none
CNC[C@H]1Oc2ncc(C#Cc3cccc(OC)c3)cc2C(=O)N([C@@H](C)CO)C[C@H]1C	none (no result: STK33 inh)
C[C@@H]1CN([C@@H](C)CO)C(=O)c2cc(-c3cccc(C(=O)N(C)C)c3)cnc2O[C@@H]1CN(C)C	none (no result: STK33 inh, mut p53 react)
C=C(C(=O)O)C(CCCCCCO)C(=O)O (centres undefined)	ID4 SMM active
Cc1ccc(Cn2nc(C)cc2C(=O)Sc2ccccc2)cc1	none (no result: ID4 SMM, mut p53 react)
O=C(C[C@@H]1CC[C@@H](NS(=O)(=O)c2ccccc2)[C@@H](CO)O1)NCCN1CCCCC1	ID4 SMM active (no result: STK33 inh, mut p53 react)
COc1ccc(CNc2nc3ccccc3n2C)c(O)c1	mut p53 react 142
Cc1ccc(-c2cc(C(=O)NCc3cccnc3)no2)cc1	mut p53 react 91.3
N#Cc1cccc(NC(=O)CCCN2C(=O)c3ccccc3C2=O)c1	ID4 SMM active
N#CCCN(CCC#N)C(=O)c1ccccc1Oc1ccccc1	none
Cc1ccc2oc(-c3cccc(NC(=O)COc4ccc5ccccc5c4)c3)nc2c1	STK33 inh inconclusive, mut p53 react 81.6
O=C(CNC(=O)c1ccccc1)Nc1cccc(-c2cnc3ccccc3n2)c1	none
Cc1cc(C)cc(OCC(=O)Nc2cccc(-c3nc4ccccc4o3)c2)c1	none
C[C@@H]1O[C@@H](O[C@@H]2[C@@H](O)[C@H](O[C@@H]3[C@@H](O)[C@H](C)O[C@@H](O[C@H]4[C@H](O[C@H]5CC[C@@]6(C)C(CC[C@]7(C)C6CC=C6[C@@H]8CC(C)(C)CC[C@]8(C(=O)O)CC[C@]67C)[C@]5(C)CO)OC[C@H](O)[C@@H]4O)[C@@H]3O)O[C@H](CO)[C@H]2O[C@@H]2O[C@H](CO)[C@@H](O[C@@H]3OC[C@@H](O)[C@H](O)[C@H]3O)[C@H](O)[C@H]2O)[C@H](O)[C@H](O)[C@H]1O (some centres undefined)	none (no result: ID4 SMM)
CCCCc1c(-c2ccc(O)cc2)[nH]c2nccnc12	STK33 inh 57.1 (no result: mut p53 react)
Cc1ccc(S(=O)(=O)NC(C)C(=O)Nc2ccc(I)cc2)cc1 (centres undefined)	none
C[C@@H]1C[C@@H]2O[C@H]2/C=C/C=C\C(=O)Cc2c(Cl)c(O)cc(O)c2C(=O)O1	none (no result: ID4 SMM, mut p53 react)
CC(C(=O)O)c1ccc(C(=O)c2cccs2)cc1 (centres undefined)	none (no result: mut p53 react)
O=C(COc1ccccc1[N+](=O)[O-])Nc1ccc2oc(-c3ccc(F)cc3Cl)nc2c1	mut p53 react 51.3
COc1ccc(C)cc1S(=O)(=O)N1CCCC(C(=O)Nc2ccccc2F)C1 (centres undefined)	none
C[C@H](CO)N1C[C@H](C)[C@H](CN(C)S(=O)(=O)c2cn(C)cn2)Oc2ccc(NC(=O)CCCN(C)C)cc2C1=O	none (no result: ID4 SMM, mut p53 react)
C=C1C(=O)OC2CC(C)C3(/C=C/C(C)=O)OC3CC12 (centres undefined)	none (no result: mut p53 react)
NCCNS(=O)(=O)c1cccc2c(Cl)cccc12	none
CNC[C@@H]1Oc2ccc(NS(=O)(=O)c3ccccc3)cc2CC(=O)N([C@@H](C)CO)C[C@@H]1C	none
CCCCC/C=C\C/C=C\C/C=C\CCCCCCC(=O)O	ID4 SMM active (no result: STK33 inh)
COc1ccc(-c2cnc3c(c2)C(=O)N([C@H](C)CO)C[C@H](C)[C@H](CN(C)Cc2ccccn2)O3)cc1	none (no result: STK33 inh, mut p53 react)
O=C1CC(c2cccs2)Cc2nc(NCCN3CCOCC3)ncc21 (centres undefined)	none
CCn1c(SCc2nc3ccccc3[nH]2)nnc1-c1cccc(Cl)c1	none
Cc1cccc(OCC(=O)Nc2cccc(-c3nc4cc(C)ccc4o3)c2)c1	mut p53 react 86.1
CC(=O)Nc1ccc(NC(=O)CSC2=NC(c3ccccc3)CC(=O)N2)cc1 (centres undefined)	none
Cc1c(Br)c([N+](=O)[O-])nn1C(C)C(=O)N1CCOCC1 (centres undefined)	none
CCc1cc2c(SCC(=O)c3ccc(C)cc3)ncnc2s1	mut p53 react 64.9
Cc1c(Cl)ccc2c(C(=O)NCCCn3cc(Br)cn3)cc(-c3ccncc3)nc12	none
O=C(CSc1ncccn1)Nc1ccc(Cl)cc1Cl	mut p53 react 134
COc1ccc([N+](=O)[O-])c(NC(=O)c2cnn3c(C(F)F)cc(-c4ccc(C)cc4)nc23)c1	none
O=C(Nc1cc2ccccc2s1)Nc1ccc(F)cc1F	none (no result: STK33 inh)
Cc1ccc(NC(=O)COc2ccccc2Cl)c([N+](=O)[O-])c1	mut p53 react 60.4
COC(=O)c1cc(C(=O)OC)cc(-n2c(C)cc(C(=O)CSc3nc(C)cc(C)c3C#N)c2C)c1	none
COc1ccccc1NC(=O)COc1ccc(CO)cc1Cl	mut p53 react 164.5
CC(C)(C)NC(=O)c1cccc(NC(=O)COc2ccc3ccccc3c2)c1	none
CCCN(C)C[C@@H]1Oc2ncc(-c3cccc(C(=O)N(C)C)c3)cc2C(=O)N([C@@H](C)CO)C[C@H]1C	ID4 SMM active (no result: STK33 inh)
CCn1nccc1C(=O)Nc1nc2ccccc2n1CCN1CCCCC1	none
COC(=O)CNC(=O)c1cn(-c2ccccc2)nc1-c1ccc(OC)cc1	none
COc1ccc(NC(=O)CSc2nnc(-c3cccs3)n2-c2ccc(F)cc2)cc1	none
Cc1ccc(C(=O)CSc2nc3ccccc3o2)cc1[N+](=O)[O-]	none
COc1cccc(-c2cnc3c(c2)C(=O)N([C@@H](C)CO)C[C@@H](C)[C@@H](CN(C)Cc2cccnc2)O3)c1	none (no result: STK33 inh, mut p53 react)
O=C(NC1CCN(Cc2ccccc2)CC1)c1ccc(NS(=O)(=O)c2cccs2)cc1	ID4 SMM active (no result: STK33 inh)
COc1ccc(-c2cc(C(F)(F)F)nc(SCC(=O)Nc3ccc(Cl)cc3Cl)n2)cc1	none
Cc1ccc(-c2noc(CSc3nnc(C)n3-c3cccc(C)c3)n2)cc1	none
COc1cc2c(cc1NC(=O)Cc1ccccc1[N+](=O)[O-])oc1ccccc12	mut p53 react 87
COc1ccc(OCC(=O)Nc2ccc(-c3nc4cc(C)ccc4o3)cc2)cc1	none
CC(C)(C)c1ccc(C(=O)NCCNc2ccccc2[N+](=O)[O-])cc1	mut p53 react 114
Cc1ccc(NC(=O)CSc2nnnn2-c2ccc(Cl)c(C(=O)O)c2)cc1C	ID4 SMM active
COc1ccc(C(=O)CSc2nnc(CC(C)O)n2C)cc1 (centres undefined)	none
Cc1c(NC(=O)COc2ccc(Br)cc2)cccc1-c1nc2ncccc2o1	mut p53 react 54
O=c1[nH]c2ccccc2c2ccccc12	STK33 inh 31
N#Cc1cc2c(nc1SCC(=O)Nc1cc(C(F)(F)F)ccc1Cl)CCCCC2	none
COCC(=O)Nc1ccc2c(c1)[C@@H]1C[C@H](CC(=O)NC3CCCC3)O[C@@H](CO)[C@@H]1O2	none (no result: STK33 inh)
O=C(NCCc1c[nH]c2ccccc12)NC12CC3CC(CC(C3)C1)C2	none
COc1ccc2nc(Nc3nc(C)c(CCC(C)C)c(=O)[nH]3)nc(C)c2c1	none
CC(Oc1cccc(Br)c1)C(=O)NCc1ccco1 (centres undefined)	none
